This passage reports growth inhibition results from PubChem BioAssay (NCI).

The panel holds about 79,000 compounds, 15% with a hit somewhere; the sample as a whole holds those more often. Values without a mark were called inactive. The source made the active and inactive calls. No stated cut-off is given here; in the data, active means growth inhibition above about 70%; inactive means the rest.

Experiment [1] is described as follows: NCI Yeast Anticancer Drug Screen. Data for the rad50 strain (AID 155).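 Further: 0% = growth of vehicle-only cultures of the same strain.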 Conditions: S. cerevisiae rad50 strain growth inhibition, stronger effect = higher value. Summed up:
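A DNA repair-deficient yeast mutant serves as the test organism; compound-induced growth inhibition is calculated against vehicle-treated cells.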

Experiment [2] is described as follows: NCI Yeast Anticancer Drug Screen. Data for the mec2-1 strain (AID 157). Conditions: S. cerevisiae mec2-1 strain, stronger effect = higher value. The method in brief:
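Growth inhibition is read against vehicle-treated controls after compound exposure of the mec2-1 yeast strain, which is defective in DNA damage repair or cell cycle control.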

The nature of experiment [3]: NCI Yeast Anticancer Drug Screen. Data for the sgs1 mgt1 strain (AID 161).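 Further: 0% = growth of cultures given vehicle only.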 Conditions: S. cerevisiae sgs1 mgt1 strain, stronger effect = higher value. Summed up: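 Compounds are added to genetically altered yeast, and growth is compared with cultures given vehicle alone to give percent inhibition.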
A short description of experiment [4]: NCI Yeast Anticancer Drug Screen. Data for the cln2 rad14 strain (AID 165).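 Further: 0% = growth equal to vehicle treated cultures.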 The settings on record: S. cerevisiae cln2 rad14 strain, stronger effect = higher value. Summed up:
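Growth inhibition, relative to vehicle-treated controls, is the read-out. The test organism is a yeast strain with defined genetic alterations, cln2 rad14.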

Experiment [5] is described as follows: NCI Yeast Anticancer Drug Screen. Data for the bub3 strain (AID 167). Conditions: S. cerevisiae bub3 mutant strain, stronger effect = higher value. The method in brief: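 Inhibition values come from growth of compound-treated mutant yeast normalised to vehicle-treated controls.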
Experiment [6] is described as follows: NCI Yeast Anticancer Drug Screen. Data for the mlh1 rad18 strain (AID 175). The settings on record: S. cerevisiae mlh1 rad18 strain growth inhibition, stronger effect = higher value. The method in brief: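 Cells of a genetically altered yeast strain, deficient in DNA damage repair, were treated with compound. Their growth was then compared with that of vehicle-treated cultures to give inhibition.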

Where [7] appears, read: at 5.0 µM (retest, dose inferred, filed as 0.5).
Setting [8] is: at 50.0 µM (retest, dose inferred, filed as 5.0).

For the compound `CC(=O)[O-].CC(=O)[O-].O=C(N/N=C/c1cc(Cl)cc(Cl)c1[OH2+])c1ccncc1.[Co+2]`, the growth inhibition was 6% in experiment [1] (setting [7]); 23% in experiment [1] (setting [8]); 51.6% in experiment [1] (at 50.0 µM); 17% in experiment [2] (setting [7]); 41% in experiment [2] (setting [8]); 61.9% in experiment [2] (at 50.0 µM). Moreover, the growth inhibition was 7% in experiment [3] (setting [7]); 33% in experiment [3] (setting [8]); 58.2% in experiment [3] (at 50.0 µM); 5% in experiment [4] (setting [7]); 13% in experiment [4] (setting [8]); 26.4% in experiment [4] (at 50.0 µM). In addition, the growth inhibition is 2% in experiment [5] (setting [7]); 9% in experiment [5] (setting [8]); 48% in experiment [5] (at 50.0 µM); 4% in experiment [6] (setting [7]); 39% in experiment [6] (setting [8]); 73.5% (active) in experiment [6] (at 50.0 µM).
On to `CC[CH2][Pb]([CH2]CC)([CH2]CC)[O]C(C)=O`, for which the growth inhibition in experiment [1] (setting [7]) is 54%; in experiment [1] (setting [8]), 79% (active); in experiment [1] (at 50.0 µM) it was 91% (active); in experiment [2] (setting [7]), 50%; in experiment [2] (setting [8]), 75% (active); in experiment [2] (at 50.0 µM), 92.7% (active). Moreover, the growth inhibition in experiment [3] (setting [7]) is 100% (active); in experiment [3] (setting [8]), 100% (active); in experiment [3] (at 50.0 µM), 93.8% (active); in experiment [4] (setting [7]), 73% (active); in experiment [4] (setting [8]) it was 100% (active); in experiment [4] (at 50.0 µM) it was 91.3% (active). The growth inhibition was 99% (active) in experiment [5] (setting [7]); 100% (active) in experiment [5] (setting [8]); 90.6% (active) in experiment [5] (at 50.0 µM); 49% in experiment [6] (setting [7]); 67% in experiment [6] (setting [8]); 91.3% (active) in experiment [6] (at 50.0 µM).
As to `O=C(CBr)OCC(Br)CBr` (stereo not given), the growth inhibition in experiment [1] (setting [7]) is 98% (active); in experiment [1] (setting [8]) it was 39%; in experiment [1] (at 50.0 µM), 99.2% (active); in experiment [2] (setting [7]) it was 99% (active); in experiment [2] (setting [8]) it was 50%; in experiment [2] (at 50.0 µM), 99% (active). Moreover, the growth inhibition is 99% (active) in experiment [3] (setting [7]); 36% in experiment [3] (setting [8]); 99.3% (active) in experiment [3] (at 50.0 µM); 97% (active) in experiment [4] (setting [7]); -4% in experiment [4] (setting [8]); 98.8% (active) in experiment [4] (at 50.0 µM). Also, the growth inhibition was 99% (active) in experiment [5] (setting [7]); 83% (active) in experiment [5] (setting [8]); 99.3% (active) in experiment [5] (at 50.0 µM); 99% (active) in experiment [6] (setting [7]); 49% in experiment [6] (setting [8]); 98.8% (active) in experiment [6] (at 50.0 µM).
As to `Cc1cc2c(cc1O)C(C)(C)CCC2(C)C`, the growth inhibition in experiment [1] (setting [7]) was 8%; in experiment [1] (setting [8]), 70% (active); in experiment [1] (at 50.0 µM) it was -6.9%; in experiment [2] (setting [7]) it was -1%; in experiment [2] (setting [8]), 77% (active); in experiment [2] (at 50.0 µM), 97.2% (active). The growth inhibition in experiment [3] (setting [7]) was 1%; in experiment [3] (setting [8]), 78% (active); in experiment [3] (at 50.0 µM) it was 47.9%; in experiment [4] (setting [7]), 9%; in experiment [4] (setting [8]), 90% (active); in experiment [4] (at 50.0 µM), 52.8%. The growth inhibition is 0% in experiment [5] (setting [7]); 83% (active) in experiment [5] (setting [8]); 96.8% (active) in experiment [5] (at 50.0 µM); -2% in experiment [6] (setting [7]); 62% in experiment [6] (setting [8]); 97.3% (active) in experiment [6] (at 50.0 µM).
For the compound `CC(=O)OC1CCC2C3CCC4C(F)C(=O)C(F)(F)CC4(C)C3CCC12C` (stereo not given), the growth inhibition in experiment [1] (setting [7]) is 2%; in experiment [1] (setting [8]), 78% (active); in experiment [1] (at 50.0 µM), 49%; in experiment [2] (setting [7]), -12%; in experiment [2] (setting [8]), 93% (active); in experiment [2] (at 50.0 µM), 5.6%. In addition, the growth inhibition in experiment [3] (setting [7]) is -2%; in experiment [3] (setting [8]), 91% (active); in experiment [3] (at 50.0 µM) it was 63.5%; in experiment [4] (setting [7]), -3%; in experiment [4] (setting [8]), 46%; in experiment [4] (at 50.0 µM), 63%. For the same compound, the growth inhibition is -1% in experiment [5] (setting [7]); 60% in experiment [5] (setting [8]); 8.95% in experiment [5] (at 50.0 µM); 0% in experiment [6] (setting [7]); 90% (active) in experiment [6] (setting [8]); 12.7% in experiment [6] (at 50.0 µM).
In the case of `C[C@]12C/C(=C/O)C(=O)C(O)=C1CC[C@@H]1C2CC[C@@]2(C)C1CC[C@@H]2O` (stereo not given in full), the growth inhibition in experiment [1] (setting [7]) is 6%; in experiment [1] (setting [8]), 56%; in experiment [1] (at 50.0 µM), 78.9% (active); in experiment [2] (setting [7]), 5%; in experiment [2] (setting [8]), 33%; in experiment [2] (at 50.0 µM) it was 59.4%. The growth inhibition in experiment [3] (setting [7]) was 4%; in experiment [3] (setting [8]) it was 70% (active); in experiment [3] (at 50.0 µM), 52.2%; in experiment [4] (setting [7]), 6%; in experiment [4] (setting [8]), 52%; in experiment [4] (at 50.0 µM), 62.2%. The growth inhibition in experiment [5] (setting [7]) was -39%; in experiment [5] (setting [8]), 81% (active); in experiment [5] (at 50.0 µM) it was 79.4% (active); in experiment [6] (setting [7]), 8%; in experiment [6] (setting [8]) it was 74% (active); in experiment [6] (at 50.0 µM), 89.2% (active).
Consider `CC(=O)OCC12CC(O)C(C)=CC1OC1C(O)C(OC(C)=O)C2(C)C12CO2` (stereo not given), for which the growth inhibition is 8% in experiment [1] (setting [7]); 33% in experiment [1] (setting [8]); 91.8% (active) in experiment [1] (at 50.0 µM); 12% in experiment [2] (setting [7]); 36% in experiment [2] (setting [8]); 91% (active) in experiment [2] (at 50.0 µM). The growth inhibition is 13% in experiment [3] (setting [7]); 36% in experiment [3] (setting [8]); 90.3% (active) in experiment [3] (at 50.0 µM); 16% in experiment [4] (setting [7]); 39% in experiment [4] (setting [8]); 77.3% (active) in experiment [4] (at 50.0 µM). Further, the growth inhibition was 8% in experiment [5] (setting [7]); 21% in experiment [5] (setting [8]); 91.8% (active) in experiment [5] (at 50.0 µM); 8% in experiment [6] (setting [7]); 37% in experiment [6] (setting [8]); 92.1% (active) in experiment [6] (at 50.0 µM).
Turning to `[I][Hg][CH2]C1OCCOC1[CH2][Hg][I]` (stereo not given), the growth inhibition was 1% in experiment [1] (setting [7]); 3% in experiment [1] (setting [8]); 99.5% (active) in experiment [1] (at 50.0 µM); -39% in experiment [2] (setting [7]); 2% in experiment [2] (setting [8]); 99.7% (active) in experiment [2] (at 50.0 µM). The growth inhibition in experiment [3] (setting [7]) was -1%; in experiment [3] (setting [8]), 2%; in experiment [3] (at 50.0 µM), 99.5% (active); in experiment [4] (setting [7]), -2%; in experiment [4] (setting [8]), 4%; in experiment [4] (at 50.0 µM), 99.2% (active). The growth inhibition in experiment [5] (setting [7]) was -8%; in experiment [5] (setting [8]) it was -6%; in experiment [5] (at 50.0 µM), 99.5% (active); in experiment [6] (setting [7]), -1%; in experiment [6] (setting [8]) it was 3%; in experiment [6] (at 50.0 µM) it was 99.2% (active).
For the compound `CC1=C[C@H]2O[C@H]3C[C@H]4OC(=O)/C=C\C=C\C(=O)OCC[C@@H](C)[C@H](O)C(=O)OC[C@@]2(CC1)[C@@]4(C)[C@]31CO1`, the growth inhibition in experiment [1] (setting [7]) was 99% (active); in experiment [1] (setting [8]), 99% (active); in experiment [1] (at 50.0 µM), 92% (active); in experiment [2] (setting [7]), 100% (active); in experiment [2] (setting [8]) it was 99% (active); in experiment [2] (at 50.0 µM), 92.9% (active). In addition, the growth inhibition in experiment [3] (setting [7]) was 100% (active); in experiment [3] (setting [8]), 99% (active); in experiment [3] (at 50.0 µM) it was 92.8% (active); in experiment [4] (setting [7]), 98% (active); in experiment [4] (setting [8]) it was 98% (active); in experiment [4] (at 50.0 µM), 90.3% (active). The growth inhibition in experiment [5] (setting [7]) was 100% (active); in experiment [5] (setting [8]), 98% (active); in experiment [5] (at 50.0 µM), 92% (active); in experiment [6] (setting [7]), 98% (active); in experiment [6] (setting [8]) it was 98% (active); in experiment [6] (at 50.0 µM) it was 92% (active).
For the compound `CC(C)c1ccccc1OP(=S)(S)Oc1ccccc1C(C)C`, the growth inhibition in experiment [1] (setting [7]) is 4%; in experiment [1] (setting [8]), 38%; in experiment [1] (at 50.0 µM), 82.8% (active); in experiment [2] (setting [7]), 5%; in experiment [2] (setting [8]), 24%; in experiment [2] (at 50.0 µM) it was 2.75%. The growth inhibition in experiment [3] (setting [7]) is 1%; in experiment [3] (setting [8]), 45%; in experiment [3] (at 50.0 µM) it was 72.8% (active); in experiment [4] (setting [7]) it was 4%; in experiment [4] (setting [8]), 54%; in experiment [4] (at 50.0 µM) it was 87.3% (active). Besides, the growth inhibition in experiment [5] (setting [7]) was 0%; in experiment [5] (setting [8]), 54%; in experiment [5] (at 50.0 µM), 37%; in experiment [6] (setting [7]), 0%; in experiment [6] (setting [8]) it was 68%; in experiment [6] (at 50.0 µM), 79% (active).
